# Test results from PubChem BioAssay (NCATS).
# Records with an inconclusive call do not appear. Entries that show only a call come without a potency. The source made the active and inactive calls. Calls come from the whole dose curve; as a rule, active = well fitted curve in the direction sought with a large enough effect; inconclusive = small, poorly fitted or top-dose-only effect, or another doubt; inactive = no such curve, though single readings can be large; an effect the other way counts as inactive or inconclusive.
# What was measured:
# [1] = target: Glutathione peroxidase 1 (Homo sapiens) (UniProt P07203); test: Primary qHTS Assay for Inhibitors of Recombinant Selenoprotein Glutathione Peroxidase 1 (GPX1) (AID 1845191); settings: recombinant GPX1, GR-coupled NADPH fluorescence, 15 min; series mostly up to 48.8 µM; note: nearly all actives have a fitted effect of over 65% in size
# Glutathione peroxidase 1 (Homo sapiens), sequence (P07203 whole entry, looked up): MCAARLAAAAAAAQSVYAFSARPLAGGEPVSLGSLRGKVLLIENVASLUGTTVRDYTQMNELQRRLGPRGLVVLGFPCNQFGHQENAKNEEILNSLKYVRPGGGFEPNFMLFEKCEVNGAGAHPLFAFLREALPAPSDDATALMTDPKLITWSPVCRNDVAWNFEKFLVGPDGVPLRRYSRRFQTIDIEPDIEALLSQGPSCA
# How it was run: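 GR-coupled readout: NADPH consumption tracked by fluorescence, ex 340/em 450 nm, at t=0 and after 15 min at RT. Final mix 10 nM GPX1, 1 mM GSH, 0.5 mM CHP, 0.5 mM NADPH, 100 nM GR, 0.01% BSA, following 30 min enzyme–compound preincubation.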
# [2] = target: Phospholipid hydroperoxide glutathione peroxidase GPX4 (Homo sapiens) (UniProt P36969); test: Primary qHTS Assay for Inhibitors of Recombinant Selenoprotein Glutathione Peroxidase 4 (GPX4) (AID 1845192); settings: recombinant GPX4, GR-coupled NADPH fluorescence, 15 min; series mostly up to 50 µM; note: nearly all actives have a fitted effect of over 65% in size
# Phospholipid hydroperoxide glutathione peroxidase GPX4 (Homo sapiens), sequence (P36969 whole entry, looked up): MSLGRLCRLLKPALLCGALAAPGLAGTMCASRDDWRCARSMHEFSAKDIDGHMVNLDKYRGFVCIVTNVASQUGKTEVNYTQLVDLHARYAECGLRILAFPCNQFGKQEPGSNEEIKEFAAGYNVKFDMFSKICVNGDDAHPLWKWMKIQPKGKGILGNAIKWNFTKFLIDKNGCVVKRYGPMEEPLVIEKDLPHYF
# How it was run: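 Steps: GPX4 plus compound, 30 min RT; add GR/GSH/NADPH master mix; start with cumene hydroperoxide; read 340/450 nm fluorescence at 0 and 15 min. Finals were 200 nM GPX4, 1 mM GSH, 0.5 mM CHP, 0.5 mM NADPH, 100 nM GR.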
# [3] = Quantitative High-Throughput drug screen in 47 multiple myeloma cell lines against the NCATS MIPE library collection: Delta47_JCRB cell viability assay (AID 1918925; note: nearly all actives have a fitted effect of over 45% in size; note: potency is the fitted concentration of half-maximal effect); settings: Delta47 myeloma viability, CellTiter-Glo ATP, 48 h; series mostly up to 45.8 µM
# How it was run: (§1)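 Steps: seed 500 cells per well; pin-transfer MIPE 4.0 library; incubate 48 h at 37C, 5% CO2, humidified; add CellTiter-Glo, 5 min room temperature; read luminescence.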
# [4] = Quantitative High-Throughput drug screen in 47 multiple myeloma cell lines against the NCATS MIPE library collection: EJM_DSMZ cell viability assay (AID 1918926; note: nearly all actives have a fitted effect of over 30% in size; note: potency is the fitted concentration of half-maximal effect); settings: EJM myeloma cell viability, CellTiter-Glo ATP, 48 h; series mostly up to 45.8 µM
# How it was run: as §1
# [5] = Quantitative High-Throughput drug screen in 47 multiple myeloma cell lines against the NCATS MIPE library collection: AMO1_DSMZ cell viability assay (AID 1918927; note: nearly all actives have a fitted effect of over 30% in size; note: potency is the fitted concentration of half-maximal effect); settings: AMO1 myeloma cells viability, CellTiter-Glo ATP luminescence, 48 h; series mostly up to 45.8 µM
# How it was run: as §1
# [6] = Quantitative High-Throughput drug screen in 47 multiple myeloma cell lines against the NCATS MIPE library collection: ARD_JJKsccE7 cell viability assay (AID 1918929; note: potency is the fitted concentration of half-maximal effect); settings: ARD myeloma cell line viability, CellTiter-Glo, 48 h; series mostly up to 45.8 µM
# How it was run: as §1
# [7] = Quantitative High-Throughput drug screen in 47 multiple myeloma cell lines against the NCATS MIPE library collection: Karpas620_DSMZ cell viability assay (AID 1918959); settings: Karpas620 myeloma viability, CellTiter-Glo ATP luminescence, 48 h; series mostly up to 45.8 µM; note: nearly all actives have a fitted effect of over 30% in size; note: potency is the fitted concentration of half-maximal effect
# How it was run: (§2)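 We plated 500 myeloma cells per well, pinned in MIPE 4.0 compounds, and incubated for 48 hours at 37C. ATP was then quantified with CellTiter-Glo, with DMSO and media-only wells defining 100% and 0%.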
# [8] = Quantitative High-Throughput drug screen in 47 multiple myeloma cell lines against the NCATS MIPE library collection: FR4_PLB cell viability assay (AID 1918924; note: nearly all actives have a fitted effect of over 35% in size; note: potency is the fitted concentration of half-maximal effect); settings: FR4_PLB myeloma cells viability, CellTiter-Glo ATP, 48 h; series mostly up to 45.8 µM
# How it was run: as §2
# [9] = Quantitative High-Throughput drug screen in 47 multiple myeloma cell lines against the NCATS MIPE library collection: ARP1_JJKsccF8 cell viability assay (AID 1918928; note: nearly all actives have a fitted effect of over 40% in size; note: potency is the fitted concentration of half-maximal effect); settings: ARP1 myeloma cells viability, CellTiter-Glo ATP, 48 h; series mostly up to 45.8 µM
# How it was run: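 500 cells/well; MIPE 4.0 library pinned in; 48 h, 37 °C, 5% CO2; CellTiter-Glo ATP luminescence. Controls: DMSO = 100% viability, medium only = 0%.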
# [10] = target: Luciferin 4-monooxygenase (Photinus pyralis) (UniProt P08659); test: Primary firefly luciferase (FLuc) qHTS assay for identification of artifact compounds. (AID 1845220); settings: purified firefly luciferase, luminescence, 5 min; series mostly up to 54.1 µM; note: nearly all actives have a fitted effect of over 60% in size
# How it was run: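 D-luciferin and ATP (10 uM each, final) in Tris acetate buffer pH 7.6 were incubated with compounds for 15 min at room temperature. The reaction was started with 10 nM Photinus pyralis luciferase and luminescence read after 5 min. Percent inhibition was fitted to a 4-parameter Hill equation.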
# [11] = Primary fluorescence-based thiol-reactive (MSTI) qHTS assay for identification of artifact compounds. (AID 1845221); settings: MSTI thiol-reactivity probe, 1 h; series mostly up to 53.8 µM; note: nearly all actives have a fitted effect of over 65% in size; note: potency is the fitted concentration of half-maximal effect
# How it was run: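 MSTI probe at 4 uM final in 2% DMSO/PBS pH 7.4; compounds, 1 h at room temperature in dark. Fluorescence Ex/Em 525/598 nm, normalised to Acetyl-MSTI and MSTI, fitted to 4-parameter Hill.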
# [12] = Primary redox qHTS assay for identification of artifact compounds. (AID 1845223); settings: Amplex Red/HRP redox cycling with DTT, fluorescence; series mostly up to 53.8 µM
# How it was run: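 Redox-cycling detection via DTT (250 uM final) oxidation coupled to Amplex Red (25 uM)/HRP (250 mU/mL) in HBSS. 15 min preincubation plus 30 min after DTT, room temperature. Ex/Em 525/598 nm; 4-parameter Hill fit against DMSO and 10 uM DA3003.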
smiles,measurement,setting,value
C#CC1(O)CCC2C3CCC4=CC(=O)CCC4(C)C3CCC21C (centres undefined),Potency,[1],inactive
same,Potency,[2],inactive
same,Potency,[3],inactive
same,Potency,[4],inactive
same,Potency,[5],inactive
same,Potency,[6],inactive
same,Potency,[7],inactive
O=[N+]([O-])c1ncc[nH]1,Potency,[8],inactive
same,Potency,[3],inactive
same,Potency,[4],inactive
same,Potency,[5],inactive
same,Potency,[7],inactive
CC(C)(O)C=CC(=O)[C@](C)(O)[C@H]1[C@H](O)C[C@]2(C)[C@@H]3CC=C4[C@@H](C=C(O)C(=O)C4(C)C)[C@]3(C)C(=O)C[C@@]12C,Potency,[8],46.9 nM (active)
same,Potency,[3],0.0166 µM (active)
same,Potency,[4],0.0083 µM (active)
same,Potency,[5],41.8 nM (active)
same,Potency,[6],0.296 µM (active)
same,Potency,[7],0.418 µM (active)
CC[C@@H]1[C@@H](C)O[C@@](O)([C@@H](C)[C@H](O)[C@H](C)[C@H]2OC(=O)C=CC=C[C@@H](C)[C@@H]([C@@H](C)[C@@H](O)[C@H](C)[C@@]3(O)C[C@H](O[C@H]4C[C@H](O)[C@H](O)[C@H](C)O4)[C@H](CC)[C@@H](C)O3)OC(=O)C=CC=C[C@@H]2C)C[C@H]1O[C@H]1C[C@H](O)[C@H](O)[C@H](C)O1,Potency,[8],526 nM (active)
same,Potency,[3],0.743 µM (active)
same,Potency,[4],0.833 µM (active)
same,Potency,[5],332 nM (active)
same,Potency,[6],0.372 µM (active)
same,Potency,[7],0.372 µM (active)
O=c1[nH]c2ccccc2n1C1CCN(Cc2ccc(-c3[nH]c4cc5ncnc5cc4nc3-c3ccccc3)cc2)CC1,Potency,[1],inactive
same,Potency,[8],23500 nM (active)
same,Potency,[3],1.87 µM (active)
same,Potency,[4],20.9 µM (active)
same,Potency,[9],14.8 µM (active)
same,Potency,[6],18.7 µM (active)
CCOC(=O)Nc1ccc(NCc2ccc(F)cc2)cc1N,outcome,[10],inactive
same,Potency,[11],1.19 µM (active)
same,outcome,[12],inactive
same,Potency,[8],inactive
same,Potency,[3],7.43 µM (active)
same,Potency,[4],inactive
COC1=CC(C)=C[C@@H](C)[C@@H](O)[C@@H](C)CC(C)=CC=C[C@H](OC)[C@H]([C@@H](C)[C@@H](O)[C@H](C)[C@@]2(O)C[C@@H](O)[C@H](C)[C@@H](C(C)C)O2)OC1=O,Potency,[8],4.2 nM (active)
same,Potency,[3],0.0187 µM (active)
same,Potency,[4],18.7 µM (active)
same,Potency,[5],1 nM (active)
same,Potency,[7],14.8 µM (active)
COCC1(CO)C(=O)C2CCN1CC2 (centres undefined),Potency,[1],inactive
same,Potency,[2],inactive
same,Potency,[8],16600 nM (active)
same,Potency,[4],20.9 µM (active)
same,Potency,[9],1.48 µM (active)
same,Potency,[6],20.9 µM (active)
same,Potency,[7],23.5 µM (active)
N=c1c2c(-c3ccccc3)c(-c3ccccc3)n(Cc3ccccc3)c2ncn1C1CCC(O)CC1 (centres undefined),Potency,[1],inactive
same,Potency,[2],inactive
same,Potency,[3],0.166 µM (active)
same,Potency,[9],14.8 µM (active)
same,Potency,[6],8.33 µM (active)
same,Potency,[7],9.35 µM (active)
CC(C)(O)C(=O)Nc1ccc([N+](=O)[O-])c(C(F)(F)F)c1,Potency,[1],inactive
same,Potency,[2],inactive
same,Potency,[8],inactive
same,Potency,[3],7.43 µM (active)
same,Potency,[6],23.5 µM (active)
same,Potency,[7],18.7 µM (active)
Clc1ccccc1C(c1ccccc1)(c1ccccc1)n1cccn1,Potency,[1],inactive
same,Potency,[2],inactive
same,Potency,[8],inactive
same,Potency,[3],inactive
same,Potency,[6],inactive
same,Potency,[7],inactive
CC(=O)N(C)c1cccc(-c2ccnc3c(C(=O)c4cccs4)cnn23)c1,Potency,[1],inactive
same,outcome,[10],inactive
same,Potency,[11],inactive
same,outcome,[12],inactive
same,Potency,[8],inactive
same,Potency,[4],inactive
same,Potency,[6],20.9 µM (active)
CC(N[C@H]1C[C@H]1c1ccccc1)c1ccc2c(c1)OCCO2 (some centres undefined),Potency,[2],inactive
same,outcome,[10],inactive
same,Potency,[11],inactive
same,outcome,[12],inactive
same,Potency,[8],inactive
same,Potency,[3],inactive
same,Potency,[4],inactive
same,Potency,[5],inactive
same,Potency,[7],inactive
C[C@H]1CCCC=CC2C[C@H](O)C[C@@H]2[C@H](O)C=CC(=O)O1 (some centres undefined),Potency,[8],inactive
same,Potency,[3],inactive
C[C@]12CC[C@@H]3[C@@H](CCC4=CC(=O)CC[C@@H]43)[C@@H]1CC[C@@H]2OC(=O)CCc1ccccc1,Potency,[1],inactive
same,Potency,[2],inactive
same,Potency,[8],inactive
same,Potency,[7],inactive
COc1cccc2c1[C@]13CCN(CC4CC4)[C@H](C2)[C@]1(OC)CCC(=O)C3,Potency,[8],inactive
same,Potency,[3],inactive
same,Potency,[4],inactive
same,Potency,[5],inactive
same,Potency,[6],inactive
same,Potency,[7],inactive
C1=C2CCCN[C@H]2[C@@H]2C[C@H]1[C@@H]1CCCCN1C2,Potency,[8],inactive
same,Potency,[3],inactive
same,Potency,[4],inactive
same,Potency,[5],inactive
same,Potency,[7],inactive
CN(C)NC(=O)CCC(=O)O,Potency,[1],inactive
same,Potency,[2],inactive
same,Potency,[8],inactive
same,Potency,[4],inactive
same,Potency,[5],inactive
same,Potency,[6],inactive
same,Potency,[7],inactive
CC(=O)[O][Hg][c]1ccccc1,Potency,[2],inactive
C[C@]12CCC(=O)C(O)=C1CC[C@@H]1[C@H]3CCC(=O)[C@@]3(C)CC[C@@H]12,Potency,[8],inactive
same,Potency,[3],inactive
same,Potency,[4],inactive
same,Potency,[5],inactive
same,Potency,[6],inactive
same,Potency,[7],inactive
CC=C(C)C(=O)N[C@@H](c1ccccc1)[C@@H](O)C(=O)O[C@H]1C[C@@]2(O)[C@@H](OC(=O)c3ccccc3)[C@@H]3[C@]4(OC(C)=O)CO[C@@H]4C[C@H](O)[C@@]3(C)C(=O)[C@H](OC(C)=O)C(=C1C)C2(C)C,Potency,[8],inactive
same,Potency,[4],inactive
same,Potency,[9],inactive
same,Potency,[6],0.001 µM (active)
CO[C@H]1CCC(O[C@H]2C[C@H]([C@]3(C)CC[C@]4(C[C@H](O)[C@@H](C)[C@@H]([C@@H](C)C=C(C)C(=O)[C@H](C)C[C@H](C)C(=O)O)O4)O3)O[C@]3(O[C@@H]([C@H]4O[C@@](O)(CO)[C@H](C)C[C@H]4C)C[C@H]3C)[C@H]2C)O[C@H]1C (some centres undefined),Potency,[8],3720 nM (active)
same,Potency,[3],1.18 µM (active)
same,Potency,[4],3.32 µM (active)
same,Potency,[9],1.18 µM (active)
same,Potency,[7],0.264 µM (active)
CC(C)N[C@@H]1CCn2c(=O)[nH]c3cccc(c32)[C@@H]1O,Potency,[3],14.8 µM (active)
same,Potency,[4],14.8 µM (active)
same,Potency,[9],11.8 µM (active)
same,Potency,[6],6.62 µM (active)
same,Potency,[7],5.26 µM (active)
C[C@]12CC[C@H](O)CC1=CC[C@H]1[C@H]3CCC(=O)[C@@]3(C)CC[C@@H]12,Potency,[8],inactive
same,Potency,[7],16.6 µM (active)
